In PubChem BioAssay AID1285 (Columbia University Molecular Screening Center, 2008):
In all, about 190,000 compounds went through this assay and about 1,600 (0.84%) were called active. Only a selection was taken, and actives are over-represented in it overall. Unmarked numbers belong to inactive results.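 How the source made its calls: active means inhibition above a set limit, derived from the sample mean plus 3 SD (cut at about 45% in these data); inconclusive means one replicate passes the limit while the other fails; inactive means the rest.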

Assay: inhibitors of APP translation via 5'UTR reporter, primary screen, APP 5'UTR luciferase, SH-SY5Y cells (AID 1285)
Conditions: SH-SY5Y APP 5'UTR-luciferase reporter, luminescence; at 2 µM; hits give high values

Compound	inhibition
CCN(CC)CCCSc1nc2ccccc2s1	-15.1%
COC(=O)CNC(=O)c1ccccc1F	-10.5%
O=C(N/N=C/c1coc2ccccc2c1=O)c1cc2ccccc2o1	0.7%
CC(=O)Nc1ccc(OCC(=O)NCc2ccc(C)cc2)cc1	-8.4%
CC1=NN(C(=O)CCc2ccccc2O)C(O)(C(F)(F)F)C1 (stereo unspecified)	8.6%
CC1CC(C)CN(C(=O)CSc2ccsc2[N+](=O)[O-])C1 (stereo unspecified)	-3.7%
Cc1cnc(NC(=O)CSc2nnc(-c3ccc(Cl)cc3Cl)n2N)s1	-0.1%
COc1cccc(/C=N/NC(=O)c2[nH]nc3c2CCc2ccccc2-3)c1O	79.7% (active)
Nc1nonc1-n1nnc(C(=O)N/N=C/c2cc(Br)ccc2O)c1CSC1=NCCS1	54.3% (active)
O=C(N/N=C/c1c(Cl)[nH]c2ccccc12)c1sc2ccccc2c1Cl	-4.8%
Cc1cc(N/N=C/c2ccccc2F)c2ccccc2n1	-7.2%
CCCN=C1NC(=O)C(CC(=O)NCCc2ccc(OC)c(OC)c2)S1 (stereo unspecified)	74.7% (active)
CN1CCC(=NNC(=O)c2ccc(N(Cc3ccc(Cl)cc3)S(C)(=O)=O)cc2)CC1	-0.2%
Cc1cc(C(=O)N/N=C/c2cc([N+](=O)[O-])cc(C)c2O)n[nH]1	87.3% (active)
CCCCn1nc(C(=O)Nc2ccc(S(=O)(=O)Nc3ncccn3)cc2)c2ccccc2c1=O	-36.5%
COCCNC(=O)c1ccc(-n2c(SCc3cccnc3)nc3ccccc3c2=O)cc1	-4.3%
O=C(NCc1ccc2c(c1)OCO2)c1ccc2c(c1)C(=O)N(CC1CCCO1)C2=O (stereo unspecified)	3.9%
Cn1c(CCC(=O)Nc2ccccc2F)nnc1SCC(=O)Nc1ccccc1Cl	-2.1%
N=C1/C(=C/c2cccn2-c2cccc([N+](=O)[O-])c2)C(=O)N=C2SC=CN12	17.8%
O=C(Nc1ccc(N2CCOCC2)cc1)c1ccc2c(c1)OCO2	-48.7%
Cc1ccccc1CCN(CC(=O)NC1CCCCC1)C(=O)c1csnn1	11.3%
Cc1cc(C)c(S(=O)(=O)N2CCOCC2)cc1C	10.3%
COc1ccc(C(=O)C[n+]2ccc(N)c(C)c2C)cc1	6.8%

Compound	inhibition
Oc1ccc(/C=N/N(Cc2ccccc2)c2ccccc2)cc1	-13.4%
CCOC(=O)c1ccccc1NS(=O)(=O)c1ccc(OC)cc1	-5.3%
CC(=O)N1CCN(S(=O)(=O)c2cccc(C(=O)NC3CCC(C)CC3)c2)CC1 (stereo unspecified)	2.6%
Cc1ccc(-c2nn(-c3ccccc3)cc2/C=N/NC(=O)c2ccc3c(c2)OCO3)cc1	4.8%
CCOc1ccccc1C(=O)NCc1ccco1	-2.6%
COC(=O)C1=C(C)NC(=O)CC1c1ccccc1OC (stereo unspecified)	-15.8%
O=C(COc1cc(Cl)c(Cl)cc1Cl)NCCc1ccccn1	1.4%
COc1ccc(CC(=O)NC(C)CCc2ccccc2)cc1 (stereo unspecified)	18.8%
CCOC(=O)c1c(C)[nH]c(C2=NNC(=NC(C)COC)SC2)c1C (stereo unspecified)	-102%
CCCCCCCCCCOC(=O)C[N+](C)(C)CC1CCCCC1O (stereo unspecified)	-4.7%
Cc1ccc(C(C)C)cc1OCCN1CCCC1	-3.6%
CCC(C)(C)NC(=O)C1c2ccccc2Oc2ccccc21	-10.4%
OCCC1CN(Cc2cccc(O)c2)CCN1CCc1ccccc1 (stereo unspecified)	1%
CCOC(=O)c1[nH]c2c(c1C)C(=O)CC(c1ccc(N(C)C)cc1)C2 (stereo unspecified)	-13.3%
CNC(=S)NNC(=O)c1cccn(Cc2ccccc2)c1=O	4.8%
CCn1c2ccccc2c2cc(CC(N)=O)ccc21	15%
N=c1c2c(-c3ccccc3)c(-c3ccccc3)n(Cc3ccccc3)c2ncn1CCCO	77.3% (active)
CCOc1cc(CNn2c(C)nnc2SCC(=O)NC(C)(C)C)ccc1OCC(=O)NC(C)(C)C	21.4%
COCCn1c(C)cc(C2=NNC(=Nc3ccc(F)cc3)SC2)c1C	-82.3%
COc1cccc(OCCOc2cccc(/C=N/n3cnnc3)c2)c1	-90.8%
CCN(CC)C(=O)N(CC)Cc1ccccc1	-8.7%
CCOc1ccc(Br)cc1S(=O)(=O)Nc1cccc(S(=O)(=O)N(CC)CC)c1	-7%
Cc1cccc(-n2c(C)cc(/C=N\NC(=O)c3cccs3)c2C)c1	-62.9%

Compound	inhibition
COc1ccccc1NC(=O)C1=C(C)Nc2nc3ccccc3n2C1c1cccs1 (stereo unspecified)	91% (active)
CN1CCN(C(=O)/C(=C\c2cccs2)NC(=O)c2cccs2)CC1	-8.2%
COc1cc2c(cc1OC)CN(C(=O)c1ccc(S(=O)(=O)N3CCCCCC3)cc1)CC2	-6.7%
C/C(=N\N)c1c(-c2ccccc2)c2cc(Br)ccc2[nH]c1=O	-3.6%
CC(=O)Nc1ccc(Nc2c3ccccc3nc3ccccc23)cc1	92.3% (active)
CC(=O)Nc1nc(N(C)C)nc(N(C)C)n1	4.4%
CC(C)(O)C#Cc1ncc(C(F)(F)F)cc1Cl	-2.7%
N=c1c2c(-c3ccccc3)c(-c3ccccc3)oc2ncn1Cc1ccco1	-10.8%
Cc1ccc(OCC(=O)N/N=C\c2ccco2)c(C)c1	-0.4%
Cc1cccc(CSc2ccc(-c3cccs3)nn2)c1	-24.9%
O=C(Nc1ccccc1)c1ccc2c(c1)OCO2	58.8% (active)
CCCC(=O)Nc1nc2ccc(NC(=O)c3c(F)c(F)c(OC)c(F)c3F)cc2s1	88.8% (active)
CCCn1c(NC(=O)C23CC4CC(CC(O)(C4)C2)C3)nc2ccccc21	9%
O=C(COC(=O)c1cc(-c2cccs2)nn1-c1ccccc1)Nc1cc([N+](=O)[O-])ccc1Cl	-13.5%
CCC1(CC)NC(=O)N(CC(=O)OCC(=O)NC(=O)c2ccccc2)C1=O	5.8%
Cc1ccc(Oc2ccc(N)cc2)cc1	3.7%
C/C(=N\NC(=O)Cc1ccc(Cl)cc1)c1ccccn1	58.9% (active)
Cc1[nH]c2ccccc2c1/C=N\NC(=O)Cn1nnc(-c2ccccc2)n1	-1.1%
COc1ccccc1/C=N\Nc1cc(C)nc(-n2nc(C)cc2C)n1	3.2%
CC(C)N(C(=O)CSc1nc(COc2ccccc2)nc2ccccc12)C(C)C	48.3% (active)
O=C(CN1CCCCC1)Nc1ccccc1Cl	17.7%
Cc1cc(C)n(CC(O)CN(c2ccccc2)S(=O)(=O)c2ccc3ccccc3c2)n1 (stereo unspecified)	1.9%
CSc1ccc(C(=O)C2CCCN(C(=O)c3ccc(C)nc3)C2)cc1 (stereo unspecified)	-16.6%

Compound	inhibition
Cc1ccc(NC(=O)c2ccn(C(=O)Nc3ccccc3)n2)c(C)c1	-34.7%
CCOC(=O)CN/C=C(\C#N)c1ccc(F)cc1	-29.3%
O=C(Nc1ccccc1C(=O)O)c1cc(S(=O)(=O)N2CCCCC2)cs1	-13.4%
O=S(=O)(NCCc1ccncc1)c1ccccc1	16.4%
Cc1cc2c(c(=O)n1Cc1ccco1)C(c1ccccc1)C(C#N)=C(N)O2 (stereo unspecified)	-7.5%
COC(=O)c1ccc(CSc2nnc(N)s2)o1	-10.2%
CC(C)(C)c1ccc(Oc2ccc(N)cc2)cc1	84.4% (active)
O=C(OCC(=O)c1cccs1)C1=COCCO1	-41.7%
Cc1[nH]c2ccccc2c1-c1ccc(Cl)nn1	5.5%
COc1ccc(NC(=O)COC(=O)CNC(=O)C2CCCCC2)cc1	-10.5%
CCOC(=O)c1c(C)[nH]c2c1-c1ccccc1C(=O)C2=O	95.9% (active)
CC(C)(C)NC(=O)C(=O)NCc1ccncc1	-1.4%
Nc1nonc1-c1nc2ccccc2n1CCC(=O)O	-2%
O=C(CSc1ncn[nH]1)Nc1ccnc2ccccc12	4%
CC(=O)Nc1cccc([N+](=O)[O-])c1	-68.1%
O=C(CCN1C(=O)c2ccccc2C1=O)NNC(=O)c1ccc(Cl)cc1Cl	-9.9%
CCCC(=O)Nc1nc2ccc(NC(=O)c3cccnc3)cc2s1	4.1%
Cc1cc(Oc2ccc(Cl)cc2)nc(SCC(=O)c2ccccc2)n1	-11.5%
COC(=O)Nc1nc2ccc(Sc3ccccc3)cc2[nH]1	91.5% (active)
Cc1ccc(C2CC(=O)NC(SCC(=O)OCc3ccccc3)=C2C#N)o1 (stereo unspecified)	18%
COc1cccc(CC(=O)N2CCCC(CCC(=O)N3CCN(c4ccccn4)CC3)C2)c1 (stereo unspecified)	-8.5%
COc1cc(Cl)c(C)cc1NC(=O)COC(=O)c1cc(SC)ccc1Cl	6.6%
O=c1[nH]n(-c2cccc(Cl)c2)c2ncccc12	-4.8%

Compound	inhibition
CCOc1cc(NC(=O)CCl)c(OCC)cc1NC(C)=O	5.3%
COc1cccc(/C=N/Nc2cc(C)nc(-c3ccccc3O)n2)c1O	67.5% (active)
Cc1cc(C2=NNC(=Nc3ccc(S(=O)(=O)N4CCOCC4)cc3)SC2)c(C)n1CC1CCCO1 (stereo unspecified)	-30.6%
Cc1ccccc1C1CC(c2cccs2)=NN1S(C)(=O)=O (stereo unspecified)	17.8%
Cc1cc(C)n(-c2cc(Oc3ccccc3)ncn2)n1	-14.1%
CCOc1cc(/C=C(/C#N)c2ccc(Cl)cc2)cc(Cl)c1OCC(=O)O	50.6% (active)
Cc1ccc(/C=N/NC(=O)COc2ccccc2-c2ccccc2)cc1	97% (active)
OCCC1CN(Cc2ccc3nsnc3c2)CCN1C1CCCCC1 (stereo unspecified)	0.3%
Cc1c(/C=N\NC(=O)c2cc3ccccc3o2)c2ccccc2n1C	78% (active)
O=C(COc1ccc(NC(=O)c2ccccc2[N+](=O)[O-])cc1)c1ccc(F)cc1	-3.2%
COc1ccc(Cc2n[nH]c(=S)n2NC(=O)Nc2ccc(C)cc2)cc1	-47.2%
CCN(CC)CCCNC(=O)Cn1cnc2sc(C)c(S(=O)(=O)N3CCN(c4ncccn4)CC3)c2c1=O	-10.4%
O=C(CC(NC(=O)c1ccccc1)c1ccccc1)Nc1ccc(F)c(F)c1 (stereo unspecified)	24.2%
COc1ccc(Br)cc1/C=N/NC(=O)c1cccc(S(=O)(=O)N2CCOCC2)c1	-16.1%
CCCC1=Nc2cc(C(=O)NCc3ccco3)ccc2Sc2ccccc21	90.1% (active)
COC(=O)CSc1nc(C2CC2)nc2ccccc12	-12.5%
Clc1cccc(CN2COc3c(cc(Cl)c4cccnc34)C2)c1	74.6% (active)
CCOC(=O)N1CCN(C(=O)COc2ccc(Cl)cc2C)CC1	49.2% (active)
CCOC(=O)c1c(C)[nH]c(=S)c(C#N)c1-c1ccccc1	17.1%
